Source: PubChem
A selection: hits, their analogues and other compounds. The true share with any hit is near 2.8%.
SIRT5 inh: blocks human SIRT5 desuccinylation of peptide; Q9NXA8; Purified SirT5, succinyl-peptide AMC, trypsin-coupled fluorescence; inhibition, % at 15 µM; 1.1% of 330,000 active; AID 652115; in the data active means inhibition above about 15%
PvdQ inh: P. aeruginosa PvdQ acylase inhibition. AID 488965. purified PvdQ acylase, fluorescence plate reader. inhibition, % at 10 µM. 0.063% of 340,000 active; in the data active means inhibition above about 30%, passing the limit was not always enough;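 further: 0% = vehicle neutral wells and 100% = reference inhibitor wells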
PglD DTNB: blocks C. jejuni PglD acetyltransferase activity | purified PglD enzyme, DTNB colorimetric CoA detection | inhibition, % at 12.5 µM | AID 602405 | 0.098% of 360,000 active; in the data active means inhibition above about 16%, passing the limit was not always enough
FGF22 binding: FGF22 (human) thermal shift binding. AID 651658. activity (Tm shift, normalised), % at 9.99 µM. recombinant FGF22 thermal shift, SYPRO orange fluorescence; percent of sucrose octasulfate shift, DMSO zero. 1.5% of 340,000 active;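 active means mean Tm shift, scaled 0 neutral to 100 positive control, at about 1.3% or above, every replicate too, limit read from the data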
Target sequence (Q9HCT0 whole entry, looked up): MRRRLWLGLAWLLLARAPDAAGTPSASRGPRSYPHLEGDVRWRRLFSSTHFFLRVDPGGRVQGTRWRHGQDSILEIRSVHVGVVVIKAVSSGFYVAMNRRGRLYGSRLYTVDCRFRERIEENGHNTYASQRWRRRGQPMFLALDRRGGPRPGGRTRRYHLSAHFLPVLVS
dFosB act: activators of mouse delta FosB homodimer; P13346; purified delta FosB, TAMRA-CDK5 oligo fluorescence polarization; percent of positive-control signal above neutral wells; activation, % at 25 µM; 0.99% of 340,000 active;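 active means mean activation above about 17%, with every replicate also reaching it, limit read from the data, passing the limit was not always enough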
Target sequence (P13346 whole entry, looked up): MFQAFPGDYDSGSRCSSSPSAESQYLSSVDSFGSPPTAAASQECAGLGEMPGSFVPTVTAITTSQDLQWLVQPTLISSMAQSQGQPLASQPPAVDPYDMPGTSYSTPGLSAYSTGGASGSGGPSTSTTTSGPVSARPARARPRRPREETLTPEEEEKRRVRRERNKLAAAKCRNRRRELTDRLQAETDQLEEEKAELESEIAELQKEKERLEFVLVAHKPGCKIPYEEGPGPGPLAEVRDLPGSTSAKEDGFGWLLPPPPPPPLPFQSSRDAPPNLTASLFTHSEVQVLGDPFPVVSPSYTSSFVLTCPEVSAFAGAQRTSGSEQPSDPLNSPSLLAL
CDK5 p35 inh: blocks human CDK5/p35 kinase activity; Q00535+Q15078; Recombinant CDK5/p35, ADP-Glo luminescence, 60 min; inhibition, % at 10 µM; AID 488839; 0.01% of 330,000 active;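 active means highest replicate inhibition of at least 50% and at least 75% of replicates reaching 50%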;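 further: plate controls were DMSO neutral control for no effect and GW8510 at 10 µM for full effect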
Active calls of the source: *; ! = not confirmed by another sample.

`C[C@@H]1CCCCO[C@H](CN(C)C(=O)Nc2cccc3ccccc23)[C@@H](C)CN([C@@H](C)CO)C(=O)c2cc(NS(=O)(=O)c3ccccc3)ccc2O1` gave SIRT5 inh 15* and FGF22 binding 0.
For O=C1O[C@@H](c2ccccc2)[C@@H](c2ccccc2)N2[C@@H](c3ccccc3OCCO)[C@]3(C(=O)Nc4ccc(C#CC5=CCCCC5)cc43)[C@@H](C(=O)N3CCN(c4ncccn4)CC3)[C@H]12 the results were SIRT5 inh 17* and PglD DTNB -11.
COC(=O)Cn1cnc2sc3c(c2c1=O)CCCC3 was read as SIRT5 inh -7, PvdQ inh -1, PglD DTNB 2, FGF22 binding 43*, dFosB act 1 and CDK5 p35 inh 2.
`COc1ccc(NC(=O)Cn2nnc(C(=O)NCc3ccc(C)cc3)c2N)cc1OC` gave SIRT5 inh -9, PvdQ inh -2, PglD DTNB -3, FGF22 binding 0, dFosB act 7 and CDK5 p35 inh 0.
Screening COc1ccc(Nc2nccc(-c3ccc(C#N)cc3)n2)cc1 returned SIRT5 inh -4, PvdQ inh -5, PglD DTNB -2, FGF22 binding 0, dFosB act -3 and CDK5 p35 inh 55*.
Cc1cc(NC(=O)CSc2nnc(Nc3ccccc3)s2)no1 was read as PvdQ inh -6, dFosB act 11 and CDK5 p35 inh -2.
CC(=O)Nc1cc2c(cc1Cl)Cc1cc(Cl)ccc1-2 was read as PvdQ inh 5, PglD DTNB -8, FGF22 binding 43*, dFosB act -4 and CDK5 p35 inh 0.
Screening Cc1ccc(C(=O)N2CCN(S(=O)(=O)c3ccc(C)c([N+](=O)[O-])c3)C2)cc1 returned SIRT5 inh 0, PvdQ inh -15, FGF22 binding 44*, dFosB act -1 and CDK5 p35 inh -2.
`C[C@@H]1CN([C@H](C)CO)C(=O)CCCn2cc(nn2)CO[C@@H]1CN(C)S(=O)(=O)c1ccc(F)cc1` gave SIRT5 inh 0, PglD DTNB -1 and FGF22 binding 0.
C[C@H](CO)N1C[C@H](C)[C@@H](CN(C)C(=O)Nc2ccc(F)cc2)OCCCC[C@H](C)Oc2ccc(NS(C)(=O)=O)cc2C1=O was read as SIRT5 inh -2, PglD DTNB -2 and FGF22 binding 0.
`C[C@@H]1CN([C@@H](C)CO)C(=O)c2cc(NS(=O)(=O)c3ccc(F)cc3)ccc2O[C@H]1CN(C)C(=O)Nc1ccc(C(F)(F)F)cc1` gave SIRT5 inh -9, PglD DTNB 0 and FGF22 binding 0.
C[C@H](CO)N1C[C@H](C)[C@H](CN(C)Cc2ccc(F)cc2)Oc2cc(C#CCN(C)C)ccc2S1(=O)=O was read as SIRT5 inh 2, PglD DTNB 4 and FGF22 binding 1.
CC(=O)N1CCC2(CC1)C/C(=N\NC(=S)Nc1ccccc1C)c1cc(O)ccc1O2 was read as SIRT5 inh 21*, PvdQ inh -6, PglD DTNB -1, FGF22 binding 0, dFosB act -2 and CDK5 p35 inh -3.
COc1ccc(S(=O)(=O)N2CCOCC2)cc1NC(=O)c1cc2c(s1)CCCC2 was read as PvdQ inh -1, dFosB act -7 and CDK5 p35 inh 0.
`O=C(COc1ccc(Cl)cc1Cl)Nc1ccc(CN2CCCCC2)cc1` gave SIRT5 inh 112*, PvdQ inh 1, PglD DTNB 5, FGF22 binding 0, dFosB act -7 and CDK5 p35 inh 1.
O=C(c1ccco1)N1CCCN(Cc2nc(-c3cccs3)no2)CC1 was read as SIRT5 inh 21*, PvdQ inh 9, FGF22 binding 0, dFosB act 5 and CDK5 p35 inh 0.
Screening COc1ccc(-c2nc(NC(=O)Cn3cnnn3)sc2C)cc1 returned PvdQ inh 16, PglD DTNB -1, FGF22 binding 1, dFosB act 2 and CDK5 p35 inh -4.
Screening COc1cc(OC)cc(-c2sc3ccc(OC)cc3c2C#CC2(N)CCCCC2)c1 returned SIRT5 inh -5, PvdQ inh -14, PglD DTNB -1, FGF22 binding 0, dFosB act -21 and CDK5 p35 inh 1.
CC(C)N(C[C@H]1N[C@H](CO)[C@@H]1c1ccc(C2=CCCCC2)cc1)C(=O)CN(C)C was read as SIRT5 inh 5.
COc1cccc(OC)c1OCCOc1ccc(C(=O)c2ccccc2)cc1 was read as SIRT5 inh 17*, PvdQ inh -16, FGF22 binding 0, dFosB act 0 and CDK5 p35 inh 0.
C[C@@H]1CN([C@H](C)CO)C(=O)c2cc(N(C)C)ccc2O[C@@H](C)CCCCO[C@H]1CN(C)C(=O)Cc1ccccc1 was read as SIRT5 inh -6, PglD DTNB -3 and FGF22 binding -1.
Cc1sc2cc3c(c(C(=O)c4ccccc4)[n+]2c1C)-c1cccc2cccc-3c12 was read as SIRT5 inh 1 and FGF22 binding 0.
Screening COC(=O)CC1=C(c2ccc([N+](=O)[O-])cc2)CCC1=O returned SIRT5 inh 16*, PvdQ inh -6, PglD DTNB 2, FGF22 binding 0, dFosB act -2 and CDK5 p35 inh -1.
For Cc1ccc(C(C#N)c2ccc(Cl)nn2)cc1 (stereo not drawn) the results were PvdQ inh 86*, FGF22 binding 0, dFosB act -1 and CDK5 p35 inh 1.
COc1ccc(NC(=O)Nc2ccc3c(c2)C(=O)N([C@@H](C)CO)C[C@H](C)[C@@H](CN(C)S(=O)(=O)c2ccc(OC)cc2)OCCCC[C@H](C)O3)cc1 was read as PglD DTNB -2 and FGF22 binding 0.
`COc1ccc(NC(=O)N(C)C[C@@H]2Oc3ccc(NC(=O)NC(C)C)cc3C(=O)N([C@@H](C)CO)C[C@H]2C)cc1` gave SIRT5 inh -1, PglD DTNB 10 and FGF22 binding 0.
[N-]=C=C1C(=O)NC(=O)C([n+]2ccc(-c3ccncc3)cc2)C1c1ccccc1C(F)(F)F (stereo not drawn) was read as SIRT5 inh -4, PvdQ inh 8, PglD DTNB 9, FGF22 binding 0, dFosB act -4 and CDK5 p35 inh 1.
`O=C(Nc1cccnc1)c1cc(-c2ccc(F)cc2)on1` gave SIRT5 inh -2, PvdQ inh -8, FGF22 binding 0, dFosB act -6 and CDK5 p35 inh 1.
`CC(C)CCNC(=O)c1ccc2c(c1)ncn2C1CCCC1` gave SIRT5 inh -2, PvdQ inh 17, FGF22 binding 45*, dFosB act -8 and CDK5 p35 inh 0.
